# Measurements as given in PubChem BioAssay AID651650 (Sanford-Burnham Center for Chemical Genomics, 2012).
# Target: Neuropilin-1 (Homo sapiens) (UniProt O14786)
# Experiment: NRP-1 b1b2 CendR peptide binding inhibitors, dose response, biochemical, FP and AlphaScreen panel (AID 651650)
# Details: NRP-1 b1b2 / RPARPAR peptide binding, FP or AlphaScreen; run 1, at 100 µM (top of the series)
# Sequence of Neuropilin-1 (Homo sapiens) (O14786 whole entry, looked up): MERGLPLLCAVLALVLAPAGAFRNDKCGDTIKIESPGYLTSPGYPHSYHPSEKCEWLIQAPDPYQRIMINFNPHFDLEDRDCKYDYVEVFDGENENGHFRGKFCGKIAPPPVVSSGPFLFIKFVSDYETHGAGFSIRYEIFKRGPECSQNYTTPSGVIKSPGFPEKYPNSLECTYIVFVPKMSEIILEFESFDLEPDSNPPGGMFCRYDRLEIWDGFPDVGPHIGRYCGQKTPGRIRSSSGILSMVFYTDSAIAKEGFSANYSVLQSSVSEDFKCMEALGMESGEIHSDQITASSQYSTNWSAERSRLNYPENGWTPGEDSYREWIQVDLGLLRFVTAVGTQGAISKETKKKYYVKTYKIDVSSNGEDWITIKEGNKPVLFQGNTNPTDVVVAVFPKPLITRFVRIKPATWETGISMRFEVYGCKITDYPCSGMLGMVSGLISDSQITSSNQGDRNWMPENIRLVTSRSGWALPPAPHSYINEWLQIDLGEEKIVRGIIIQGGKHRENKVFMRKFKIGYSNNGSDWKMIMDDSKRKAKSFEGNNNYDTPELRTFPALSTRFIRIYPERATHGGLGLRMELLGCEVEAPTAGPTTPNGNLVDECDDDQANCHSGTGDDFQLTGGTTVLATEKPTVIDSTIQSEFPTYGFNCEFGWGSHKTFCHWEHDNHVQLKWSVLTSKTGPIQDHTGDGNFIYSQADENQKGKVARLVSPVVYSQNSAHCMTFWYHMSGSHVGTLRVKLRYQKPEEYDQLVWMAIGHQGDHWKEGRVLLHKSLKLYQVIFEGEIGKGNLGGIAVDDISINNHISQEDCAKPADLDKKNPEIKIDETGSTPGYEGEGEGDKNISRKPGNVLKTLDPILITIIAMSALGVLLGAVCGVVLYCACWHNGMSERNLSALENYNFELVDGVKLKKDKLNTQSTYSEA
smiles,measurement,value
CCC(=NCCc1ccccc1)c1c(O)n(C2CCCCC2)c(=O)[nH]c1=O,inhibition,42.9%
COC(=O)C1=C(c2ccc(F)cc2OCc2ccccc2)C[C@@H]2CC[C@H]1N2C(=O)NCCNC(C)=O,inhibition,95.9%
Cc1c(NP(=O)(C(C)(C)C)C(C)(C)C)c(=O)n(-c2ccccc2)n1C,inhibition,31.8%
Cc1ccc(C(=O)C2CN3CCC2CC3)cc1 (centres undefined),inhibition,26.3%
O=C1C=CC(=O)C2C1C1(Cl)C(Cl)=C(Cl)C2(Cl)C1(Cl)Cl (centres undefined),inhibition,44.9%
O=S(=O)(c1cc(Cl)cc(Cl)c1)N1Cc2cc(-c3ccccc3)ccc2-n2nncc2C1,inhibition,13.6%
C=CCN1C(=O)C2(C(C(=O)OCC)=C(N)Oc3ccccc32)c2c1c1ccccc1oc2=O (centres undefined),inhibition,4.11%
CC(=O)OC1CC[C@]2(C#N)[C@H]3CC[C@]4(C)[C@H](C5C=CC(=O)O5)CCC4(O)C3CCC2(O)C1 (some centres undefined),inhibition,58.3%
COC(=O)C1=C(c2cccc(C#N)c2)C[C@@H]2CC[C@H]1N2C(=O)NCCO,inhibition,39.7%
Cc1ccc(Cn2nnnc2CN2CCC(n3nnc4ccccc43)CC2)cc1,inhibition,15.9%
CN1C[C@H](CO)C=C2c3cccc4[nH]cc(c34)C[C@H]21,inhibition,51.6%
Cc1ccc(C2(O)CCN3CCCCC32)cc1 (centres undefined),inhibition,-5.87%
CC1(C)CN=C(Nc2ccc(F)c(Cl)c2)S1,inhibition,82.2%
CCC1C2Cc3ccc(O)cc3C1(CC)CCN2C (centres undefined),inhibition,3.24%
